Assay results taken from PubChem BioAssay (NCATS).
Inconclusive results are not listed. The source made the active and inactive calls. The call rests on the fitted dose curve; in most records, active means well fitted curve in the direction sought with a large enough effect; inconclusive means small, poorly fitted or top-dose-only effect, or another doubt; inactive means no such curve, though single readings can be large; an effect the other way counts as inactive or inconclusive.

Assays:
[1] = target: Glutathione peroxidase 1 (Homo sapiens) (UniProt P07203); assay: Primary qHTS Assay for Inhibitors of Recombinant Selenoprotein Glutathione Peroxidase 1 (GPX1) (AID 1845191); settings: recombinant GPX1, GR-coupled NADPH fluorescence, 15 min; series mostly up to 48.8 µM; further: nearly all actives have a fitted effect of over 65% in size; on activity, negative = inhibition: on the % scale 0 is the no-effect control and ±100 the full control effect
In short: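 NADPH consumption tracked by fluorescence at 340/450 nm between t=0 and t=15 min, room temperature. Final mix: 10 nM GPX1, 100 nM glutathione reductase, 1 mM GSH, 0.5 mM NADPH, 0.5 mM cumene hydroperoxide, 0.01% BSA; 30 min compound–enzyme preincubation.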

[2] = target: Phospholipid hydroperoxide glutathione peroxidase GPX4 (Homo sapiens) (UniProt P36969); assay: Primary qHTS Assay for Inhibitors of Recombinant Selenoprotein Glutathione Peroxidase 4 (GPX4) (AID 1845192); settings: recombinant GPX4, GR-coupled NADPH fluorescence, 15 min; series mostly up to 50 µM; further: nearly all actives have a fitted effect of over 65% in size; on activity change, negative = inhibition: on the % scale 0 is the no-effect control and ±100 the full control effect
In short: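 NADPH consumption followed by fluorescence at 340/450 nm, t=0 and after 15 min at room temperature. Reaction started with cumene hydroperoxide (0.5 mM final) after 30 min compound–GPX4 preincubation; final 200 nM GPX4, 100 nM GR, 1 mM GSH, 0.5 mM NADPH.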

[3] = target: Luciferin 4-monooxygenase (Photinus pyralis) (UniProt P08659); assay: Primary firefly luciferase (FLuc) qHTS assay for identification of artifact compounds. (AID 1845220); settings: purified firefly luciferase, luminescence, 5 min; series mostly up to 54.1 µM; further: nearly all actives have a fitted effect of over 60% in size;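 on activity change, negative = inhibition: plate controls were DMSO vehicle for no effect and no enzyme for full effect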
In short: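 Compounds sat 15 min at room temperature with 10 uM luciferin and 10 uM ATP (pH 7.6 Tris acetate). Firefly luciferase (10 nM final) was then added, and luminescence was read 5 min later. Data normalized to no-enzyme and DMSO controls were Hill-fitted.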

[4] = test system: Nanoluciferase (engineered Oplophorus gracilirostris luciferase); assay: Primary Nanoluciferase (NLuc) qHTS assay for identification of artifact compounds. (AID 1845222); settings: NLuc-conditioned medium, Nano-Glo luminescence, 5 min; series mostly up to 54.1 µM;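 further: 0% = DMSO and -100% = no enzyme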
In short: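 Luminescence from secreted NLuc (filtered, 1:55-diluted S16 cell medium) read 5 min after Nano-Glo substrate; compounds preincubated 15 min, RT. Hill fits of inhibition normalized to DMSO and no-enzyme.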

[5] = Primary redox qHTS assay for identification of artifact compounds. (AID 1845223); settings: Amplex Red/HRP redox cycling with DTT, fluorescence; series mostly up to 53.8 µM;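 further: 0% = DMSO and 100% = reference compound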
In short: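 Redox-cycling detection via DTT (250 uM final) oxidation coupled to Amplex Red (25 uM)/HRP (250 mU/mL) in HBSS. 15 min preincubation plus 30 min after DTT, room temperature. Ex/Em 525/598 nm; 4-parameter Hill fit against DMSO and 10 uM DA3003.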

[6] = Primary fluorescence-based thiol-reactive (MSTI) qHTS assay for identification of artifact compounds. (AID 1845221); settings: MSTI thiol-reactivity probe, 1 h; series mostly up to 53.8 µM;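 further: thiol-reactive compounds lower the probe fluorescence signal; nearly all actives have a fitted effect of over 65% in size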
In short: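 MSTI probe at 4 uM final in 2% DMSO/PBS pH 7.4; compounds, 1 h at room temperature in dark. Fluorescence Ex/Em 525/598 nm, normalised to Acetyl-MSTI and MSTI, fitted to 4-parameter Hill.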

Phospholipid hydroperoxide glutathione peroxidase GPX4 (Homo sapiens), sequence (P36969 whole entry, looked up): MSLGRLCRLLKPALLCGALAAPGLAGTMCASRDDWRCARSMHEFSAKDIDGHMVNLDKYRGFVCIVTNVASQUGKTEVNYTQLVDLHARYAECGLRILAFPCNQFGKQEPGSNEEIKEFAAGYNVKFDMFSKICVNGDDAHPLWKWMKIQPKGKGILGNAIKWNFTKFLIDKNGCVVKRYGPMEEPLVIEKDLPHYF
Glutathione peroxidase 1 (Homo sapiens), sequence (P07203 whole entry, looked up): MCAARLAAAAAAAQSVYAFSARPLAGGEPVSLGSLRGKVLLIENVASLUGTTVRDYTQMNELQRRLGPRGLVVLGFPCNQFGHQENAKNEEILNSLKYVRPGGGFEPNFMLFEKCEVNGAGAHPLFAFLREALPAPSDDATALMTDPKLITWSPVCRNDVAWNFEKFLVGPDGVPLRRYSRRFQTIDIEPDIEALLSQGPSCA

O=C(O)c1ccc(OC2OC(CO)C(O)C(O)C2O)cc1 (stereo not given)
inactive: Potency [1] | Potency [2] | Potency [3] | Potency [4] | Potency [5]

CC(C)c1cc(CNc2nc(Nc3cc(C4CC4)[nH]n3)cc(N3CCN(C)CC3)n2)on1
inactive: Potency [1] | Potency [2] | Potency [3] | Potency [4]

COC(=O)C1=CO[C@@H](O[C@@H]2O[C@H](CO)[C@@H](O)[C@H](O)[C@H]2O)C2C1C(=O)C[C@H]2C (stereo not given in full)
inactive: Potency [1] | Potency [2] | Potency [3] | Potency [4] | Potency [5]

CCCCNc1ncc2c(-c3ccc(CN4CCN(C)CC4)cc3)cn(C3CCC(O)CC3)c2n1 (stereo not given)
inactive: Potency [1] | Potency [2] | Potency [3] | Potency [4]

CC1(C)CCCC2(C)C1CC=C1C(=O)OC(O)C12O (stereo not given)
inactive: Potency [1] | Potency [2] | Potency [3] | Potency [4] | Potency [5]

C[C@@H]1CCC/C=C/[C@H]2CC(=O)C[C@@H]2[C@@H](O)/C=C/C(=O)O1
inactive: Potency [1] | Potency [2] | Potency [3] | Potency [4]

CC12CCC3c4ccc(O)cc4CCC3C1CC(OC1OC(C(=O)O)C(O)C(O)C1O)C2O (stereo not given)
inactive: Potency [1] | Potency [2] | Potency [3] | Potency [6] | Potency [5]

COc1ccc(N2CCOCC2)c2sc(NC(=O)N3CCC(C)(O)CC3)nc12
inactive: Potency [1] | Potency [2] | Potency [3] | Potency [4]

C=C1C(OC2OCC(O)C(O)C2O)CC2C(C)(C)C(O)CCC2(C)C1CC/C(C)=C\CO (stereo not given)
inactive: Potency [1] | Potency [2] | Potency [3] | Potency [4]

COc1c2c(c(C)c3c1C(=O)OC3)OC1(C)CC(O)C(C(C)(C)O)C(C)(CCC(=O)O)C1C2 (stereo not given)
inactive: Potency [1] | Potency [2] | Potency [3] | Potency [4] | Potency [5]

C[C@H]1O[C@@H](O[C@H]2CC[C@@]3(C)C(CC[C@]4(C)C3CC=C3C5CC(C)(C)CC[C@]5(C(=O)O)CC[C@]34C(=O)O)C2(C)C)[C@H](O)[C@@H](O)[C@@H]1O (stereo not given in full)
inactive: Potency [1] | Potency [2] | Potency [3] | Potency [4] | Potency [5]

O=C(O[C@H]1[C@@H]2C=CO[C@@H](O[C@@H]3O[C@H](CO)[C@@H](O)[C@H](O)[C@H]3O)[C@@H]2[C@@]2(CO)O[C@@H]12)c1ccccc1
inactive: Potency [1] | Potency [2] | Potency [3] | Potency [4] | Potency [5]

CC(C)(O)CC(CO)NC(=O)CC(O)CC(=O)Cc1ccccc1 (stereo not given)
inactive: Potency [1] | Potency [2] | Potency [3] | Potency [4] | Potency [5]

CC[C@H]1OC(=O)[C@H](C)[C@@H](O[C@H]2C[C@@](C)(OC)[C@@H](O)[C@H](C)O2)[C@H](C)[C@@H](O[C@@H]2O[C@H](C)C[C@H](N(C)C)[C@H]2O)[C@](C)(O)C[C@@H](C)C(=O)[C@H](C)[C@H]2OC(=O)O[C@@]21C
inactive: Potency [1] | Potency [2] | Potency [3] | Potency [4] | Potency [5]

COc1cc(C(=O)O)ccc1OC1OC(CO)C(O)C(O)C1O (stereo not given)
inactive: Potency [1] | Potency [2] | Potency [3] | Potency [4] | Potency [5]

O=C1N=C(N2CCOCC2)CN1c1ccc(Cl)cc1
inactive: Potency [1] | Potency [2] | Potency [3] | Potency [4] | Potency [5]

C=C[C@H]1[C@H](O[C@@H]2O[C@H](CO)[C@@H](O)[C@H](O)[C@H]2O)OC=C(C(=O)OC)[C@H]1C/C=C(/C=O)[C@@H]1C(C(=O)OC)=CO[C@@H](O[C@@H]2O[C@H](CO)[C@@H](O)[C@H](O)[C@H]2O)[C@@H]1C=C
inactive: Potency [1] | Potency [2] | Potency [3] | Potency [4] | Potency [5]

Cc1cc(O)cc(O[C@@H]2O[C@H](CO)[C@@H](O)[C@H](O)[C@H]2O)c1
inactive: Potency [1] | Potency [2] | Potency [3] | Potency [4] | Potency [5]

Cc1ccc([N+](=O)[O-])cc1S(=O)(=O)N(C)/N=C/c1cnc2ccc(Br)cn12
inactive: Potency [1] | Potency [2] | Potency [3] | Potency [4] | Potency [5]

COC(=O)c1ccnc(-c2cc(C(=O)NCCc3ccccc3)ccn2)c1
inactive: Potency [1] | Potency [2] | Potency [3] | Potency [4] | Potency [5]

Cc1c2cc(c(C(=O)O)c1C)OC1OC(C(O)C(O)C1O)C(O)C(O)C1OC(O2)C(O)C(O)C1O (stereo not given)
inactive: Potency [1] | Potency [2] | Potency [3] | Potency [4] | Potency [5]

CC(Cc1cc2c(c(C(N)=O)c1)N(CCCO)CC2)NCCOc1ccccc1OCC(F)(F)F (stereo not given)
inactive: Potency [1] | Potency [2] | Potency [3] | Potency [4] | Potency [5]

CC(C)O[C@@H]1O[C@H](CO)[C@@H](O)[C@H](O)[C@H]1O
inactive: Potency [1] | Potency [2] | Potency [3] | Potency [4] | Potency [5]

COc1ccc(C(O)C(C)OC2OC(CO)C(O)C(O)C2O)cc1 (stereo not given)
inactive: Potency [1] | Potency [2] | Potency [3] | Potency [4] | Potency [5]

c1ccc(N2CCN(CCc3nn[nH]n3)CC2)cc1
inactive: Potency [1] | Potency [2] | Potency [3] | Potency [4] | Potency [5]

CN1CCN(c2ccc(C(=O)Nc3n[nH]c4ccc(Cc5cc(F)cc(F)c5)cc34)c(NC3CCOCC3)c2)CC1
inactive: Potency [1] | Potency [2] | Potency [3] | Potency [4] | Potency [5]

CC1OC(OC2C(OC3C(O[C@H]4CC[C@@]5(C)C(CC[C@]6(C)C5C(=O)C=C5C7CC(C)(C)CC(O)[C@]7(C)CC[C@]56C)C4(C)C)OC(C(=O)O)C(O)C3O)OCC(O)C2O)C(O)C(O)C1O (stereo not given in full)
inactive: Potency [1] | Potency [2] | activity change, negative = inhibition [3] 2.88% [at 11.6 µM] | activity, negative = inhibition [4] -14.3% [at 11.6 µM] | redox activity (% of DA3003) [5] 2.04% [at 11.5 µM]

COC(=O)[C@@H](O)[C@H]1[C@@]2(C)CC3(O)[C@@H](C(=O)[C@H]2O)[C@]24O[C@]25CC(=O)O[C@@H](c2ccoc2)[C@]5(C)CCC4[C@]13C (stereo not given in full)
inactive: Potency [1] | Potency [2] | Potency [3] | Potency [4] | Potency [5]

CC(C)[C@@](C)(O)[C@@H]1CN(c2nc(-c3[nH]nc4ncccc34)c(F)cc2Cl)CCN1
inactive: Potency [1] | Potency [2] | Potency [3] | Potency [4] | Potency [5]
